# An excerpt weighted towards active compounds, which were near 4.8% of everything screened.
# Casp7 inh: caspase-7 (human) inhibition, allosteric or competitive | recombinant caspase-7, Ac-DEVD-AFC fluorescence rate | AID 889 | P55210 | 0.02% of 75,000 active | Potency, µM (highest dose often 57.5 µM), for the others: at the top dose activity change, negative = inhibition, usual class: inhibitors; active = well fitted inhibition curve with a large enough effect in the main read-out, with a control signal flat, not every such curve was filed as active; inconclusive = small, poorly fitted or top-dose-only effect, or a change in a side signal; note: % of control where 0% means no effect
# ALOX15 inhib: blocks human 15-lipoxygenase activity | P16050 | purified 15hLO-1, xylenol orange hydroperoxide absorbance | Potency, µM (series often up to 57.1 µM), without a hit: top-dose activity change, negative = inhibition, usual class: inhibitors | 1.4% of 74,000 active | AID 887; note: % is set by controls: 0 for no effect and ±100 for the full control effect; nearly all actives have a fitted effect of over 55% in size
#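 Readout: Fe(III)-xylenol orange absorbance, 573-to-405 nm ratio as reaction progress. Enzyme 40 nM purified human 15hLO-1, substrate 50 uM arachidonic acid, 6 min RT after 15 min compound preincubation; Hepes pH 7.5 buffer with Triton X-100.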
# TSHR agonist: agonists of human thyroid stimulating hormone receptor | Potency, µM (doses to about 57.1 µM), for the others: at the top dose activation, actives largely listed as activators | P16473 | HEK293-CNG-TSHR cells (CNG channel as cAMP sensor), membrane potential dye, cAMP | 0.48% of 73,000 active | AID 926; active = well fitted activation curve with a large enough effect in the main read-out, with a control signal flat, not every such curve was filed as active; inconclusive = small, poorly fitted or top-dose-only effect, or a change in a side signal; inactive = no such curve, though single readings can be large or run the other way; % of control where 0% means no effect;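 note: the control signal comes from parental cells without the receptor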
#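 HEK 293 cells stably expressing TSHR and a cAMP-gated CNG channel; parental CNG-only cells as counterscreen. Cells preloaded 60 min with membrane potential dye plus 100 uM RO 20-1724, then compound 30 min; fluorescence read at 590 nm.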
# HEK293 cAMP cs: parental HEK293 cAMP activation (counter-screen). parental HEK293 CNG cAMP sensor, membrane potential fluorescence. Potency, µM (doses to about 57.1 µM), inactives show at the highest dose activation, most hits filed as activators. 2.5% of 73,000 active. AID 938; note: % of control where 0% means no effect; nearly all actives have a fitted effect of over 55% in size
#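 Parental HEK 293 cells stably expressing a cAMP-gated CNG channel were loaded with membrane potential dye containing 100 uM RO 20-1724 for 60 min. Compound added for 30 min; depolarization read as fluorescence intensity at 590 nm.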
# ERK AVP inh: inhibitors of vasopressin-stimulated ERK signaling pathway. Potency, µM (top dose mostly 57.5 µM), without a hit: top-dose activity, negative = inhibition, hits mostly inhibitors. 0.99% of 72,000 active. HEK293-V1b, vasopressin-stimulated pERK AlphaScreen. AID 995; note: % is set by controls: 0 for no effect and ±100 for the full control effect; nearly all actives have a fitted effect of over 55% in size
#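 V1b-HEK293 cells; cpd 30 min 37C; 25 nM vasopressin 5 min; lyse 10 min; AlphaScreen beads 5 hr RT. Normalized to DMSO basal and 25 nM vasopressin; AC50 by Hill fit.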
# Casp1 inh: allosteric or competitive inhibitors of human caspase-1 | Caspase-1 enzyme, Ac-WEHD-AFC fluorogenic rate | Potency, µM (series often up to 57.5 µM), for the others: at the top dose activity change, negative = inhibition, usual class: inhibitors | 0.03% of 75,000 active | P29466;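 note: plate controls were vehicle for no effect and no substrate for full effect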
# The depositor's hits bear a star; ? = inconclusive; · = no result shown; [ ] = another dose, or the depositor's remark. Unless noted, calls come from the whole dose curve; as a rule, active = well fitted curve in the direction sought with a large enough effect; inconclusive = small, poorly fitted or top-dose-only effect, or another doubt; inactive = no such curve, though single readings can be large; an effect the other way counts as inactive or inconclusive. Potency is the fitted concentration of half-maximal effect.
SMILES,Casp7 inh,ALOX15 inhib,TSHR agonist,HEK293 cAMP cs,ERK AVP inh,Casp1 inh
CC1CC(N(C(=O)c2ccco2)c2ccccc2)c2ccccc2N1 (stereo not given),-1.1%,-23.5%,12.6µM*,26.6%,7.7%,-1.7%
O=C(CSc1nnnn1Cc1ccccc1)Nc1ccc2c(c1)OCO2,-0.7%,-0.4%,-2.2%,17.9%,-2.5%,3.5%
COc1ccc(-c2nc3c(c4c2CC(C)OC4)CN(CCC(C)C)CC3)cc1 (stereo not given),-5.3%[11.5 µM],-11.7%[11.4 µM],3.6%[11.4 µM],0.9%[11.4 µM],30.8%[11.5 µM],-3.4%[11.5 µM]
Cc1ccc(C2C(C#N)=C(N)SC(N)=C2C#N)c(C)c1,-8.5%,?,-7.0%,16.3%,18.7%,-8.5%
Cc1ccc(N(C(=O)Cn2nnc3ccccc32)C(C(=O)NCc2ccco2)c2ccc(C)o2)cc1 (stereo not given),0.9%,-9.5%,?,?,12.2%,-6.3%
Cc1ccc(C(C)(C)C)cc1,0.5%,-6.3%,?,6.3%,10.2%,-1.4%
CCOC(=O)c1ccc(CC(=O)c2oc3cc(O)ccc3c2C)o1,?,20µM*,?,?,1.1%,?
COc1ccc(NC(=O)N2CC[C@@]3(CCCN(C(=O)c4ccncc4)C3)C2)cc1,2.4%,-4.3%,-2.6%,20.1%,12.3%,-1.7%
COc1ccccc1CNc1ccnc(-c2ccc(C(=O)N(C)C)cc2)n1,-2.4%,-19.8%,·,16.9%,-14.2%,-1.7%
CNc1ccnc(-c2c(C)noc2C)n1,1.0%,2.3%,5.9%,6.9%,12.8%,1.2%
CCOC(=O)c1ccccc1NC(=O)CSc1nnc(COc2ccccc2)n1CC,-6.4%,-2.6%,?,15.8µM*,-16.5%,-2.6%
CCc1ccc(C(=O)CSC2=C(C#N)C(c3ccco3)C(C(C)=O)=C(C)N2)cc1 (stereo not given),?,10µM*,·,13.2%,-4.8%,·
CC1CCC(C(C)C)C(=O)C1 (stereo not given),-0.1%,-11.7%,·,·,16.8%,-1.4%
CN1CC[C@@]2(CCCN(C(=O)c3cc(C(F)(F)F)cc(C(F)(F)F)c3)C2)C1,1.7%,2.7%,-0.7%,-12.4%,-8.6%,-2.4%
CC(=O)N(Cc1ccc2c(c1)OCO2)C1CC(=O)N(CCc2ccccc2)C1=O (stereo not given),-1.8%,11.6%,3.3%,1.5%,-7.4%,-1.6%
CCCNC(=O)CS(=O)(=O)Cc1nc(-c2cccc(OC)c2)oc1C,-1.1%,7.3%,13.1%,16.3%,-15.0%,1.0%
COc1cccc(Cn2c(=O)cnc3cnc(N4CCN(C)CC4)nc32)c1,-5.6%,2.6%,7.4%,23.8%,-5.8%,-5.7%
N#Cc1c(N)oc(-c2ccco2)c1-c1ccco1,-14.6%,25.1µM*,-14.8%,-16.3%,-1.2%,-12.1%
CC(c1ccccc1)C1C(C#N)=C(N)SC(N)=C1C#N (stereo not given),-0.1%,-13.2%,-10.6%,-2.5%,-9.8%,-1.1%
Nc1nc(-c2cccs2)c(NC(=O)c2ccccc2)s1,-1.2%,20µM*,-2.2%,-19.2%,?,-0.8%
CCOC(=O)C1=C(C)OC(N)=C(C#N)C1C1CCCCC1 (stereo not given),-0.8%,-23.4%,?,25.1µM*,-24.4%,-1.3%
CCCCCCCCCCCCCCCC(=O)NC[C@@H](COP(=O)([O-])OCC[N+](C)(C)C)OCC,3.9%,46.1%,·,19.8%,?,0.7%
O=C(Cn1cnc2c(oc3ccccc32)c1=O)N1CCCc2ccccc21,-0.4%,?,1.7%,0.0%,-17.8%,-1.3%
Cc1noc(C)c1CSc1nnc(-c2ccccc2F)n1CCc1ccccc1,-1.6%,8.4%,?,10µM*,9.2%,-0.7%
CCc1c(C)nc2cc(-c3ccc(OC)c(OC)c3)nn2c1N1CCCC1,0.4%,-2.7%,?,?,4.8%,-1.6%
COC(=O)c1ccc(COC(=O)C23CC4CC(CC(O)(C4)C2)C3)o1,-0.5%,7.3%,25.1µM*,6.7%,1.4%,-2.4%
